Laboratory results as given in the supplement of paper PMC10981050.
Where “and” joins values, the source holds several entries; their conditions need not be identical. Equal values may be shown once. Where a name gives a salt, the structure may show the parent alone.

Columns and labels:
Assay in all cases: cell viability relative to vehicle control; higher = less cytotoxic
Details in all cases: 10 µM
K562 = tested on: K562
Method in brief: (§1)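 Mutant clones made by CRISPR editing and their isogenic wild-type counterparts, from four leukaemia lines, were exposed to a single 10 µM dose of each library compound for 48 h. The supernatant was then removed and CellTiter-Glo luminescence was read. Viability was reported as percent of the on-plate vehicle control.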

MARIMO = tested on: MARIMO
Method in brief: as §1

MOLM14 = tested on: MOLM14
Method in brief: as §1

OCI-AML2 = tested on: OCI-AML2
Method in brief: as §1

Row | SMILES | cell viability (K562; SRSF2 genotype: SRSF2 P95H/wt) | cell viability (K562; SRSF2 genotype: SRSF2 wt/wt) [%] | cell viability (MARIMO; SRSF2 genotype: SRSF2 P95H/wt) [%] | cell viability (MARIMO; SRSF2 genotype: SRSF2 wt/wt) [%] | cell viability (MOLM14; SRSF2 genotype: SRSF2 P95H/wt) [%] | cell viability (MOLM14; SRSF2 genotype: SRSF2 wt/wt) [%] | cell viability (OCI-AML2; SRSF2 genotype: P95H/wt) [%] | cell viability (OCI-AML2; SRSF2 genotype: wt/wt) [%]
1 | C[C@@H]1CC[C@]2(C(=O)O[C@@H]3O[C@H](CO)[C@@H](O)[C@H](O)[C@H]3O)CC[C@]3(C)C(=CC[C@@H]4[C@@]5(C)CC[C@H](O)[C@@](C)(CO)[C@@H]5CC[C@]43C)[C@@H]2[C@]1(C)O [Pedunculoside] | 109% and 108% | 113 | 108 | 97.5 | 107 | 108 | 106 | 104
2 | CC(C)=CCCC(C)(OC1OC(COC2OCC(O)C(O)C2O)C(O)C(O)C1O)C1CCC2(C)C1C(O)CC1C3(C)CCC(OC4OC(CO)C(O)C(O)C4O)C(C)(C)C3CCC12C (stereo unspecified) [Gynostemma Extract] | 100% and 107% | 102 | 108 | 111 | 101 | 102 | 110 | 98
3 | O=C(c1ccc(OCCCc2c[nH]cn2)cc1)C1CC1 [Ciproxifan Maleate] | 89.3% and 91.3% | 87.7 | 85.2 | 90.4 | 95.9 | 93.9 | 71.8 | 83.4
4 | NC(=O)c1cn(Cc2c(F)cccc2F)nn1 [Rufinamide (Banzel)] | 101% and 104% | 106 | 106 | 108 | 107 | 107 | 113 | 103
5 | COC(c1ccccc1)(c1ccccc1)[C@H](Oc1nc(C)cc(C)n1)C(=O)O [Ambrisentan] | 103% and 96.5% | 98.8 | 95.2 | 109 | 102 | 103 | 102 | 105
6 | CN(C)CCc1c[nH]c2ccc(Cn3cncn3)cc12 [Rizatriptan Benzoate (Maxalt)] | 86.7% and 84.6% | 84.2 | 76.2 | 82.7 | 86.7 | 85.6 | 92.7 | 83.5
7 | NC(=O)c1ccc(I)c([N+](=O)[O-])c1 [Iniparib (BSI-201)] | 101% and 102% | 113 | 97.6 | 81.1 | 98.6 | 100 | 127 | 114
8 | CN(C)CCCn1cc(C2=C(c3c[nH]c4ccccc34)C(=O)NC2=O)c2ccccc21 | 91.2% and 78.4% | 98.8 | 82.9 | 92 | 36.4 | 32.5 | 34 | 67.1
9 | CC(C)[C@H](N)C(=O)OCCOCn1cnc2c(=O)nc(N)[nH]c21 [Valaciclovir HCl] | 100% and 99% | 102 | 101 | 111 | 101 | 101 | 98.7 | 112
10 | O=S(=O)(O)c1ccc2cc(N=Nc3cc(S(=O)(=O)O)c4cccnc4c3O)ccc2c1 | 95.9% and 96.5% | 89 | 93.5 | 107 | 96.9 | 95.2 | 88.5 | 94.5
11 | CCCOc1ccc(C(=O)OCCN(CC)CC)cc1N [Proparacaine HCl] | 99.7% and 99.3% | 99.5 | 103 | 104 | 99.1 | 99.7 | 90.2 | 103
12 | N#Cc1ccc([C@H]2CCc3cncn32)c(F)c1 | 103% and 100% | 88.2 | 100 | 113 | 99.5 | 101 | 95.9 | 94.6
13 | N#CC(=C(O)c1ccc(Cl)cc1Cl)c1nc2ccccc2c(=O)[nH]1 [HPI-4 (Ciliobrevin A)] | 91.5% and 92.8% | 93.6 | 98.9 | 97 | 92.1 | 87.2 | 106 | 99.5
14 | CCOc1nc2cccc(C(=O)O)c2n1Cc1ccc(-c2ccccc2-c2nnn[nH]2)cc1 [Candesartan (Atacand)] | 91% and 88.3% | 89.3 | 91.7 | 100 | 94.7 | 93.5 | 83.1 | 87.3
15 | COc1cc2oc(=O)ccc2c(OC)c1C[C@@H](O)C(C)(C)O [Toddalolactone] | 106% and 101% | 104 | 102 | 105 | 112 | 106 | 102 | 104
16 | CO/N=C1\C[C@]2(C[C@@H]3C[C@@H](C/C=C(\C)C[C@@H](C)/C=C/C=C4\CO[C@@H]5[C@H](O)C(C)=C[C@@H](C(=O)O3)[C@]45O)O2)O[C@H](/C(C)=C/C(C)C)[C@H]1C [Moxidectin] | 59.6% and 63.5% | 66.4 | 54.6 | 67.3 | 46.9 | 53.3 | 40.1 | 25.3
17 | COc1cc2nc(N3CCCC3)nc(NCCCCCN3CCCC3)c2cc1OC | 2.75% and 3.32% | 4.26 | 9.85 | 3.33 | 0.26 | 0.27 | 0.31 | 0.37
18 | O=[N+]([O-])c1ccc2c(c1)S(=O)(=O)C=C2 [Stattic] | 8.02% and 0.43% | 0.74 | 0.14 | 0.16 | 0.12 | 0.25 | 0.06 | 0.06
19 | Nc1ccn([C@@H]2O[C@H](CO)[C@@H](O)[C@@H]2O)c(=O)n1 [Cytarabine hydrochloride] | 83.4% and 98.6% | 94.9 | 28.6 | 30.5 | 7.14 | 1.49 | 6.92 | 8.04

Row | SMILES | cell viability (K562; SRSF2 genotype: SRSF2 P95H/wt) | cell viability (K562; SRSF2 genotype: SRSF2 wt/wt) [%] | cell viability (MARIMO; SRSF2 genotype: SRSF2 P95H/wt) [%] | cell viability (MARIMO; SRSF2 genotype: SRSF2 wt/wt) [%] | cell viability (MOLM14; SRSF2 genotype: SRSF2 P95H/wt) [%] | cell viability (MOLM14; SRSF2 genotype: SRSF2 wt/wt) [%] | cell viability (OCI-AML2; SRSF2 genotype: P95H/wt) [%] | cell viability (OCI-AML2; SRSF2 genotype: wt/wt) [%]
20 | Cc1nc(-c2cccnc2)sc1C(=O)Nc1ccccc1-c1cn2c(CN3CCOCC3)csc2n1 | 97.4% and 94.2% | 88.3 | 107 | 116 | 102 | 103 | 95.3 | 102
21 | C[C@]12CC[C@H](O)CC1=CC[C@@H]1[C@@H]2CC[C@]2(C)C(n3cnc4ccccc43)=CC[C@@H]12 [Galeterone (TOK-001)] | 83% and 93.4% | 95.7 | 77.5 | 81.9 | 88.2 | 97.8 | 80.3 | 80.1
22 | COC(=O)C1=CO[C@@H](O[C@@H]2O[C@H](CO)[C@@H](O)[C@H](O)[C@H]2O)[C@@H]2[C@@]3(C)O[C@H]3[C@@H](O)[C@]12O [Sesamoside] | 101% and 102% | 104 | 102 | 98.4 | 109 | 105 | 104 | 107
23 | CCN(CC)CC(=O)Oc1ccc(NC(C)=O)cc1 [Propacetamol hydrochloride] | 90.2% and 83.3% | 86.5 | 94.2 | 90.2 | 93.6 | 94.7 | 86.4 | 96.7
24 | C[C@@H](O[C@H]1OCCN(Cc2nn(P(=O)(O)O)c(=O)[nH]2)[C@H]1c1ccc(F)cc1)c1cc(C(F)(F)F)cc(C(F)(F)F)c1 [Fosaprepitant dimeglumine salt] | 52.4% and 55.7% | 57 | 53.1 | 52.6 | 60.9 | 65 | 52.4 | 58
25 | Cc1ccc(C(=O)O)c(O)c1 [4-Methylsalicylic acid] | 107% and 102% | 103 | 108 | 111 | 99.7 | 109 | 99.3 | 95.5
26 | CC1(C)CCCC2(C)OC(=O)C=C12 (stereo unspecified) [Dihydroactinidiolide] | 104% and 93.7% | 94.5 | 97.6 | 104 | 93.8 | 99.7 | 91.1 | 104
27 | CC(C)=CCC[C@](C)(O[C@@H]1O[C@H](CO[C@@H]2O[C@H](CO)[C@@H](O)[C@H](O)[C@H]2O)[C@@H](O)[C@H](O)[C@H]1O)[C@H]1CC[C@]2(C)[C@@H]1[C@H](O)C[C@@H]1[C@@]3(C)CC[C@H](O[C@@H]4O[C@H](CO)[C@@H](O)[C@H](O)[C@H]4O)C(C)(C)[C@@H]3CC[C@]12C [Gypenoside XVII] | 112% and 100% | 109 | 108 | 103 | 110 | 106 | 106 | 106
28 | COc1c(C)cnc(Cn2cnc3c(Cl)nc(N)nc32)c1C | 21.6% and 31% | 29.2 | 32.7 | 25.9 | 2.67 | 2.88 | 18.4 | 22.2
29 | CC[C@H](NC(=O)[C@H](C)NC)C(=O)N1C[C@@H](O)C[C@H]1Cc1c(-c2[nH]c3cc(F)ccc3c2C[C@@H]2C[C@H](O)CN2C(=O)[C@H](CC)NC(=O)[C@H](C)NC)[nH]c2cc(F)ccc12 | 97.7% and 102% | 99.4 | 78.6 | 93.4 | 61.6 | 65.4 | 103 | 107
30 | CC(OC(=O)OC1CCCCC1)OC(=O)C1=C(CSc2nnnn2CCN(C)C)CS[C@@H]2[C@H](NC(=O)Cc3csc(N)n3)C(=O)N12 (stereo partly specified) [Cefotiam Hexetil Hydrochloride] | 105% and 98.2% | 93.7 | 87.5 | 94.9 | 89.9 | 94.3 | 90 | 93.8
31 | NCCCCCC(=O)O | 99% and 100% | 99.6 | 101 | 98.5 | 103 | 105 | 113 | 99
32 | C=CC(=O)Nc1ccc(CN2C(=O)N(c3cc(OC)cc(OC)c3)Cc3cnc(Nc4ccc(N5CCN(C)CC5)cc4)nc32)cc1 | 66.2% and 73.3% | 77.8 | 81.2 | 78.8 | 37.9 | 40.1 | 25.8 | 34.5
33 | O=C1OC(C(O)CO)C([O-])=C1O.[Na+] (stereo unspecified) [Sodium erythorbate] | 104% and 106% | 114 | 106 | 107 | 102 | 110 | 114 | 119
34 | O=S(=O)(O)CCS [Mesna (Uromitexan, Mesnex)] | 107% and 96% | 103 | 94.2 | 110 | 104 | 100 | 92 | 104
35 | C=C1CC[C@@H]2[C@](C)(COC(=O)CCC(=O)O)[C@H](OC(=O)CCC(=O)O)CC[C@@]2(C)[C@@H]1/C=C/C1=CCOC1=O [Dehydroandrographolide Succinate Potasium Sa] | 105% and 103% | 105 | 105 | 101 | 99.1 | 105 | 109 | 104
36 | c1ccc(CNc2nc(NCc3ccccc3)c3ccccc3n2)cc1 | 17.4% and 10.9% | 12.4 | 0.92 | 11 | 0.16 | 0.16 | 0.21 | 0.19
37 | NC1(c2ccc(-c3nc4ccn5c(=O)[nH]nc5c4cc3-c3ccccc3)cc2)CCC1 [MK-2206 dihydrochloride] | 38.7% and 32.2% | 48.4 | 51.4 | 53.3 | 14.7 | 22.9 | 5.42 | 27.8
